The panel holds about 83,000 compounds, 20% with a hit somewhere; the sample as a whole holds those more often.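 Each cell line was grown in a 96-well plate and treated with one concentration of compound for 48 hours. Values below 10 were considered active.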 Values without a mark were called inactive. Calls of active or inactive are those of the source.

The test relates to NCI-H23 lung. Put plainly: NCI-60 one-dose screen, 48 h (100 = growth as untreated, 0 = no growth, -100 = all killed). As to conditions: 10 µM unless noted.
As for `CN1CCN(Cc2ccc(NC(=O)c3[nH]ncc3Nc3ncnc4c3CCC4)cc2)CC1`, the growth is 5.19% (active). In the case of `O=C1C(=O)N(CCCCn2cc(CO)nn2)c2ccccc21` it was 98.2%; in that of `Cc1cc(Nc2nc(N3CCN(C)CC3)nc3ccccc23)n[nH]1`, 91.6%. The figure for `CC(=O)C1=C(O)C=C2Oc3c(C(=O)/C=C/c4cc(Cl)cc(Cl)c4)c(O)c(C)c(O)c3[C@]2(C)C1=O` is -42% (active); for `O=C(Nc1ccc(CN2CCOCC2)cc1)c1[nH]ncc1Nc1ncnc2sccc12` it is -3.72% (active); for `COc1cc(-c2c3sc(=O)[nH]c3nc3c2c(=O)[nH]n3C(C)C)cc2c1OCO2` it is 108%.

As for `O=C1/C(=C/c2ccc(Cl)c(Cl)c2)CN(C(=O)CCN2CCC(=NO)CC2)C/C1=C\c1ccc(Cl)c(Cl)c1`, the growth is -73.4% (active). The figure for `CCN(CC)CCCC(C)Nc1ccnc2c(OC)cccc12` (stereo not drawn) is 106%; for `COc1ccc(-c2cn3c(-c4ccc(OC)cc4)cnc3c(Oc3ccc4c(C)cc(=O)oc4c3)n2)cc1` it is 33%. In the case of `CN1CCN(Cc2ccc(NC(=O)c3[nH]ncc3Nc3ncnc4sccc34)cc2)CC1` it was -1.52% (active).

For `O=C([C@@H](COCc1ccccc1)N1C(=O)[C@@H](N2C(=O)OC[C@@H]2c2ccccc2)[C@H]1/C=C/c1ccccc1)N1CCC(CCN2CCCCC2)CC1`, the growth was 87%. In the case of `OCCNCCNc1c2ccccc2nc2ccccc12` it was 64.8%. In the case of `CC[C@H](Nc1ncnc(N)c1C(N)=O)c1nc2cccc(NCc3ccc(C(=O)NO)cc3)c2c(=O)n1-c1ccccc1`, the growth was 91.7%.

These data come from PubChem BioAssay (NCI).
